# Results reported in PubChem BioAssay (NCATS).
# Records with an inconclusive call do not appear. Calls of active or inactive are those of the source. The call rests on the fitted dose curve; in most records, active means well fitted inhibition curve with a large enough effect; inconclusive means small, poorly fitted or top-dose-only effect; inactive means flat fitted curve, though single readings scatter.
# System: HaCat
# Assay: Cytotoxic Profiling of Annotated Libraries Using Quantitative High-Throughput Screening (AID 1296008); further: nearly all actives have a fitted effect of over 60% in size
# Details: Five cell lines viability, CellTiter-Glo ATP luminescence, 48-72 h; max response: stronger effect = lower value
# How it was run: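 Compounds were pin-transferred onto cells and incubated 48 or 72 hr at 37 degree Celsius, 95% humidity. CellTiter-Glo was added, plates sat 10 min at room temperature, then ATP-coupled luminescence was imaged as the viability read-out.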
# On the % scale 0 is the no-effect control and ±100 the full control effect; potency means the concentration at half of the fitted maximal effect.
SMILES,max response,Potency
C[N+](C)([O-])CCNc1ccc(NCC[N+](C)(C)[O-])c2c1C(=O)c1c(O)ccc(O)c1C2=O,-8.98% (inactive),
Cc1[nH]c(C=C2C(=O)Nc3ccccc32)c(C)c1CCC(=O)O,0.623% (inactive),
CC[C@]12C=CCN3CC[C@@]4(c5cc([C@@]6(C(=O)OC)C[C@H]7C[C@@H](C(C)(F)F)CN(Cc8c6[nH]c6ccccc86)C7)c(OC)cc5N(C)[C@H]4[C@@](O)(C(=O)OC)[C@H]1OC(C)=O)[C@@H]32,-0.147% (inactive),
CC(C)(C)c1nc2c3cc[nH]c(=O)c3c3cc(F)ccc3c2[nH]1,,6.62 µM (active)
